Results as given in PubChem BioAssay AID1159580 (chemical genetic matrix, 2015).
About 2,000 (36%) of roughly 5,500 compounds were called active. Inconclusive results (about 18%) are left out. Cut-off read from the data, not from the text of the source: active = normalized growth mostly below about 0.91 (no sharp cut-off); inconclusive = no clear call, values can overlap the other calls; inactive = mostly above about 0.92. This is one part of the list.

Assay: chemical genetic growth profiling, strain panel (AID 1159580);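 note: tested at 20 µM; growth read once vehicle control cultures reached saturation at 30 °C; 1 = growth at the plate median or of vehicle wells; lower values mean less growth of the strain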
Conditions: S. cerevisiae deletion strains, growth OD

Measured: normalized growth

NCCS(=O)(=O)O
inactive: locus YAL021C, strain ccr4, active compounds read low 0.965 | locus YAL026C, strain drs2, active compounds read low 0.978 | locus YAL030W, strain snc1, active compounds read low 0.981 | locus YAL040C, strain CLN3, active compounds read low 1 | locus YBL061C, strain skt5, active compounds read low 0.984 | locus YBR009C, strain hhf1, active compounds read low 0.981 | locus YBR023C, strain chs3, active compounds read low 0.982 | locus YBR171W, strain sec66, active compounds read low 0.97 | locus YBR231C, strain swc5, active compounds read low 0.983 | locus YBR279W, strain paf1, active compounds read low 0.985 | locus YCL011C, strain gbp2, active compounds read low 0.965 | locus YCL016C, strain dcc1, active compounds read low 0.984 | locus YCL061C, strain MRC1 (second series), active compounds read low 1 | locus YCL061C, strain MRC1, active compounds read low 0.98 | locus YCL069W, strain vba3, active compounds read low 0.976 | locus YCR088W, strain abp1, active compounds read low 0.978 | locus YDL005C, strain med2, active compounds read low 0.984 | locus YDL040C, strain nat1, active compounds read low 0.986 | locus YDR001C, strain nth1, active compounds read low 0.983 | locus YDR069C, strain doa4, active compounds read low 0.98 | locus YDR137W, strain rgp1, active compounds read low 0.971 | locus YDR150W, strain NUM1, active compounds read low 1.01 | locus YDR159W, strain sac3, active compounds read low 0.952 | locus YDR195W, strain ref2 0.924 | locus YDR297W, strain sur2, active compounds read low 0.979 | locus YDR334W, strain swr1, active compounds read low 0.948 | locus YDR335W, strain msn5, active compounds read low 0.969 | locus YDR363W, strain ESC2, active compounds read low 1 | locus YDR392W, strain spt3, active compounds read low 0.977 | locus YEL003W, strain gim4, active compounds read low 0.975 | locus YEL037C, strain rad23, active compounds read low 0.975 | locus YEL061C, strain CIN8 (second series), active compounds read low 0.97 | locus YER002W, strain NOP16, active compounds read low 0.984 | locus YER015W, strain faa2, active compounds read low 0.971 | locus YER016W, strain bim1, active compounds read low 0.975 | locus YER111C, strain swi4, active compounds read low 0.967 | locus YER155C, strain BEM2 (second series), active compounds read low 0.978 | locus YFR010W, strain ubp6, active compounds read low 0.959 | locus YGL167C, strain pmr1, active compounds read low 0.977 | locus YGL173C, strain kem1, active compounds read low 0.971 | locus YGL227W, strain vid30, active compounds read low 0.984 | locus YGL240W, strain doc1, active compounds read low 0.961 | locus YGL253W, strain hxk2, active compounds read low 0.986 | locus YHR013C, strain ard1, active compounds read low 0.968 | locus YHR027C, strain rpn1, active compounds read low 0.967 | locus YHR030C, strain SLT2, active compounds read low 0.943 | locus YHR079C, strain IRE1, active compounds read low 0.966 | locus YHR142W, strain chs7, active compounds read low 0.964 | locus YJL092W, strain hpr5, active compounds read low 0.963 | locus YJL095W, strain BCK1 (second series), active compounds read low 0.972 | locus YJL095W, strain BCK1, active compounds read low 0.998 | locus YJL115W, strain asf1, active compounds read low 0.958 | locus YJL129C, strain trk1, active compounds read low 0.961 | locus YJL154C, strain vps35, active compounds read low 0.974 | locus YJL164C, strain tpk1, active compounds read low 0.986 | locus YJL166W, strain qcr8, active compounds read low 0.986 | locus YJL187C, strain SWE1, active compounds read low 0.982 | locus YJR066W, strain TOR1, active compounds read low 0.92 | locus YJR075W, strain HOC1, active compounds read low 0.999 | locus YKL160W, strain elf1, active compounds read low 0.983 | locus YKR026C, strain gcn3, active compounds read low 0.967 | locus YKR091W, strain srl3, active compounds read low 0.979 | locus YLL001W, strain dnm1, active compounds read low 0.97 | locus YLL026W, active compounds read low 0.982 | locus YLL041C, strain sdh2, active compounds read low 0.971 | locus YLR027C, strain aat2, active compounds read low 0.981 | locus YLR113W, strain HOG1, active compounds read low 1.02 | locus YLR221C, strain rsa3, active compounds read low 0.982 | locus YLR258W, strain gsy2, active compounds read low 0.987 | locus YLR262C, strain YPT6 (second series), active compounds read low 0.99 | locus YLR320W, strain mms22, active compounds read low 0.972 | locus YLR342W, strain FKS1, active compounds read low 0.985 | locus YLR357W, strain rsc2, active compounds read low 0.972 | locus YLR370C, strain arc18, active compounds read low 0.981 | locus YLR384C, strain iki3, active compounds read low 0.977 | locus YML120C, strain ndi1, active compounds read low 0.963 | locus YMR058W, strain fet3, active compounds read low 0.97 | locus YMR125W, strain sto1, active compounds read low 0.954 | locus YMR129W, active compounds read low 0.978 | locus YMR205C, strain PFK2, active compounds read low 1 | locus YMR231W, strain pep5, active compounds read low 0.985 | locus YMR307W, strain GAS1, active compounds read low 1 | locus YNL071W, strain lat1, active compounds read low 0.981 | locus YNL128W, strain TEP1, active compounds read low 1 | locus YNL153C, strain GIM3, active compounds read low 1.04 | locus YNL175C, strain NOP13, active compounds read low 1.01 | locus YNL183C, strain NPR1, active compounds read low 0.939 | locus YNL197C, strain WHI3, active compounds read low 0.993 | locus YNL209W, strain ssb2, active compounds read low 0.973 | locus YNL224C, strain SQS1, active compounds read low 1 | locus YNL248C, strain rpa49, active compounds read low 0.944 | locus YNL322C, strain KRE1 (second series), active compounds read low 0.971 | locus YNR049C, strain mso1, active compounds read low 0.975 | locus YOR001W, strain rrp6, active compounds read low 0.957 | locus YOR070C, strain gyp1, active compounds read low 0.992 | locus YOR080W, strain dia2, active compounds read low 0.978 | locus YOR083W, strain WHI5 (second series), active compounds read low 1.03 | locus YOR083W, strain WHI5, active compounds read low 0.976 | locus YOR106W, strain vam3, active compounds read low 0.97 | locus YOR231W, strain MKK1, active compounds read low 0.954 | locus YOR265W, strain rbl2, active compounds read low 0.976 | locus YOR270C, strain vph1, active compounds read low 0.949 | locus YOR290C, strain snf2, active compounds read low 0.999 | locus YPL051W, strain arl3, active compounds read low 0.99 | locus YPL055C, strain LGE1, active compounds read low 1 | locus YPL078C, strain atp4, active compounds read low 0.966 | locus YPL106C, strain sse1, active compounds read low 0.947 | locus YPL240C, strain hsp82, active compounds read low 0.994 | locus YPL241C, strain CIN2, active compounds read low 1 | locus YPL256C, strain CLN2, active compounds read low 0.957
